tim10-1 inh: growth inhibitors of tim10-1 mutant yeast, primary screen, luminescence, uHTS | S. cerevisiae tim10-1 ts strain growth, BacTiter-Glo, 24 h | inhibition, % at 20 µM | actives 2.2% (n = 330,000);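 active = inhibition of at least 40%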;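 note: mutant grown at 25 °C; 0% = DMSO wells with yeast and 100% = wells holding no yeast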
SKKanGAS inh: S. pyogenes SKKanGAS growth inhibitors in kanamycin, primary screen, streptokinase expression inhibitor project, SKKanGAS strain, BacTiter-Glo luminescence; 6 h; AID 1662, 2009; actives 1.3% (n = 300,000); inhibition, % at 7.5 µM;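 active = mean replicate score, as percent of positive control median, at least 50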;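 note: strain carries kanamycin resistance gene driven by streptokinase promoter and grows in 40 µg/ml kanamycin; loss of luminescence reflects streptokinase promoter inhibition or plain growth inhibition; 0% = median of DMSO wells and 100% = positive control at its reference dose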
PfHsp90 yeast 2: growth inhibition of PfHsp90-expressing yeast, primary screen, antimalarial PfHsp90 inhibitor project, S. cerevisiae, BacTiter-Glo luminescence, single point, set 2. BacTiter-Glo ATP, 48 h; yeast lacking PDR1 and PDR3 efflux regulators. inhibition, % at 9.4 µM. actives 0.32% (n = 310,000). AID 504621, 2011;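 active = every replicate shows inhibition above about 80%, whatever the replicate mean, limit read from the data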;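 note: 0% = DMSO neutral controls and 100% = 20 µM radicicol positive controls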
tim23-1 inh: growth inhibitors of tim23-1 mutant yeast, primary screen, luminescence, uHTS; S. cerevisiae tim23-1 growth, BacTiter-Glo luminescence, 24 h; inhibition, % at 20 µM; actives 1.3% (n = 330,000); AID 463212, 2010;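 active = growth inhibition of the mutant yeast at or above 50%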;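 note: temperature-sensitive mutant grown at 25 °C; plate controls were DMSO-treated mutant yeast for no effect and medium wells lacking yeast for full effect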
TIM10 inh: growth inhibitors of isogenic TIM10 control yeast, primary screen, counter-screen for tim10-1 yeast inhibitor project, luminescence, uHTS. S. cerevisiae TIM10 strain growth, BacTiter-Glo luminescence, 24 h. actives 1.4% (n = 330,000). AID 463195, 2010. inhibition, % at 10 µM;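 active = inhibition of 40% or more at the single tested concentration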;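 note: wild-type TIM10 isogenic control strain grown at permissive 25 °C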
NALP3 yeast inh: NALP3 inflammasome inhibitors in reconstituted yeast, primary screen, luminescence, uHTS. actives 0.39% (n = 330,000). AID 2825, 2010. inhibition, % at 10 µM. Yeast reconstituted NLRP3/ASC/caspase-1, beta-gal luminescence, 24 h;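 active = inhibition of 50% or more; inactive = inhibition below 50%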;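 note: plate controls were induced DMSO wells for no effect and uninduced yeast grown without galactose for full effect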
TIM10 conf: growth inhibitors of wild-type TIM10 yeast, confirmation, counter-screen for tim10-1 synthetic lethality project, single concentration, luminescence, S. cerevisiae; inhibition, % at 10 µM; actives 63% (n = 4,600); S. cerevisiae tim10 strain growth, BacTiter-Glo luminescence, 24 h; shares compounds with TIM10 inh;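 active = inhibition of yeast growth at or above a set limit in either of two replicates at 10 µM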;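 note: this counterscreen used the strain with wild-type TIM10; 0% = yeast with DMSO and 100% = medium wells lacking yeast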
An asterisk follows results filed as active. This is a sample that favours compounds with a hit; in the whole collection about 4.5% have one here.

`CC(C)c1ccc(C2/C(=C(/O)c3ccc(F)cc3)C(=O)C(=O)N2CCCN2CCOCC2)cc1` (configuration not stated) gave tim10-1 inh 13, SKKanGAS inh 6, PfHsp90 yeast 2 5, tim23-1 inh 7, TIM10 inh 5 and NALP3 yeast inh -20.
For CC1CCCCC1NC(=O)CCCn1c(=S)[nH]c2ccccc2c1=O (configuration not stated) the results were tim10-1 inh 8, SKKanGAS inh 3, tim23-1 inh 3, TIM10 inh -23 and NALP3 yeast inh 22.
Screening C/C(=N\NC(=S)NC1CCCCC1)c1ccc(O)cc1 returned tim10-1 inh 32, SKKanGAS inh -4, tim23-1 inh 40, TIM10 inh 49*, NALP3 yeast inh -5 and TIM10 conf 42*.
For C[C@H]1CN([C@@H](C)CO)C(=O)c2cccc(NC(=O)C3CC3)c2O[C@H]1CN(C)S(=O)(=O)c1cccs1 the results were tim10-1 inh -7, PfHsp90 yeast 2 -31, tim23-1 inh -8, TIM10 inh 3 and NALP3 yeast inh 1.
`CCc1cc2c(=O)c(-c3nc4ccccc4[nH]3)coc2cc1OC(=O)N1CCOCC1` gave tim10-1 inh 17, SKKanGAS inh 8, PfHsp90 yeast 2 7, tim23-1 inh 19, TIM10 inh 57*, NALP3 yeast inh 36 and TIM10 conf 62*.
c1ccc(CCc2nc(-c3ccccc3)no2)cc1 was read as tim10-1 inh 20, SKKanGAS inh 43, PfHsp90 yeast 2 10, tim23-1 inh 15, TIM10 inh 7 and NALP3 yeast inh 23.
`O=C(N/N=C/c1sc(=O)n(-c2ccccc2)c1Cl)c1ccccc1` gave tim10-1 inh 31, SKKanGAS inh 11, PfHsp90 yeast 2 10, tim23-1 inh 48, TIM10 inh 42*, NALP3 yeast inh 6 and TIM10 conf 22.
`O=C1c2ccccc2C(=O)C1c1ccnc2ccccc12` gave tim10-1 inh 20, SKKanGAS inh 3, PfHsp90 yeast 2 9, tim23-1 inh 25, TIM10 inh 49*, NALP3 yeast inh 7 and TIM10 conf 39*.
O=C(Nc1ccc(C(O)(C(F)(F)F)C(F)(F)F)cc1)c1ccc(Cl)c([N+](=O)[O-])c1 was read as tim10-1 inh 38, SKKanGAS inh 2, PfHsp90 yeast 2 13, tim23-1 inh 30, TIM10 inh 59*, NALP3 yeast inh 12 and TIM10 conf 2.
For CCCCN(C(=O)Cc1ccc(S(=O)(=O)N2CCOCC2)s1)c1c(N)n(CCCC)c(=O)[nH]c1=O the results were tim10-1 inh -5, SKKanGAS inh -1, tim23-1 inh -2, TIM10 inh 6 and NALP3 yeast inh 11.
Screening C/C=C(\C)C(=O)OC1c2c(ccc3ccc(=O)oc23)OC(C)(C)C1OC(C)=O (configuration not stated) returned tim10-1 inh 29, SKKanGAS inh 2, PfHsp90 yeast 2 3, tim23-1 inh 43, TIM10 inh 48*, NALP3 yeast inh 10 and TIM10 conf 29*.
Screening O=C(Nc1ccccn1)c1ccc2c(=O)n3c(nc2c1)CCCCC3 returned tim10-1 inh 14, PfHsp90 yeast 2 -10, tim23-1 inh 48, TIM10 inh 51*, NALP3 yeast inh 29 and TIM10 conf 35*.
CCC(C(=O)n1cccc1C#N)c1ccccc1C (configuration not stated) was read as tim10-1 inh 0, PfHsp90 yeast 2 14, tim23-1 inh 17, TIM10 inh 5 and NALP3 yeast inh 2.
Screening CCC1CCCCN1C(=O)CSc1nnc2nc(C)cc(C)n12 (configuration not stated) returned tim10-1 inh 1, PfHsp90 yeast 2 -23, tim23-1 inh 3, TIM10 inh 43*, NALP3 yeast inh 13 and TIM10 conf -14.
Screening O=C(Nc1ccc(F)c(Cl)c1)c1ccc2c(=O)n3c(nc2c1)CCCCC3 returned tim10-1 inh 29, SKKanGAS inh 5, PfHsp90 yeast 2 20, tim23-1 inh 42, TIM10 inh 60*, NALP3 yeast inh 30 and TIM10 conf 46*.
For Cc1cccc(N2CC(C)Cn3c2nc2c3c(=O)[nH]c(=O)n2C)c1 (configuration not stated) the results were tim10-1 inh -12, SKKanGAS inh 0, PfHsp90 yeast 2 -12, tim23-1 inh 18, TIM10 inh 6 and NALP3 yeast inh 10.
Screening COc1ccc(C(=O)N/C(=C/c2ccco2)C(=O)N2CCCCCC2)cc1 returned tim10-1 inh 19, SKKanGAS inh 1, PfHsp90 yeast 2 23, tim23-1 inh 38, TIM10 inh 22 and NALP3 yeast inh 6.
`Cc1[nH]c2ccccc2c1/C=N/Nc1nc(Nc2ccccc2)nc(N2CCOCC2)n1` gave tim10-1 inh 24, SKKanGAS inh 5, PfHsp90 yeast 2 -19, tim23-1 inh 18, TIM10 inh 52*, NALP3 yeast inh 26 and TIM10 conf 35*.
`Cc1ccc(C(O)P(=O)(OC2CCCCC2)OC2CCCCC2)cc1` (configuration not stated) gave tim10-1 inh 38, SKKanGAS inh 12, PfHsp90 yeast 2 -26, tim23-1 inh 35, TIM10 inh 40*, NALP3 yeast inh -20 and TIM10 conf 39*.
`CCCCCOC(=O)c1[nH]c2c(c1C)C(=O)C(C(=O)OC)C(C)C2` (configuration not stated) gave tim10-1 inh 39, SKKanGAS inh -2, PfHsp90 yeast 2 12, tim23-1 inh 48, TIM10 inh 43*, NALP3 yeast inh 8 and TIM10 conf 37*.
Screening Cc1ccc(OCC(=O)N(C)CC(=O)NCc2ccco2)c(Br)c1 returned tim10-1 inh 7, PfHsp90 yeast 2 23, tim23-1 inh -3, TIM10 inh 1 and NALP3 yeast inh 5.
For Cc1cccc(/C=N/n2c(C3CCCCC3)n[nH]c2=S)c1 the results were tim10-1 inh 30, SKKanGAS inh 12, PfHsp90 yeast 2 -4, tim23-1 inh 33, TIM10 inh 40*, NALP3 yeast inh 33 and TIM10 conf 49*.
`Cc1ccc(NCc2nnc(SCC(=O)N(Cc3ccccc3)C(C)(C)C)o2)c(C)c1` gave tim10-1 inh 34, SKKanGAS inh -4, PfHsp90 yeast 2 -15, tim23-1 inh 29, TIM10 inh 41*, NALP3 yeast inh 5 and TIM10 conf 16.
Cc1ccc(NC(=S)Nc2ccc(OC(F)F)c(Cl)c2)cc1F was read as tim10-1 inh 37, SKKanGAS inh inconclusive, PfHsp90 yeast 2 12, tim23-1 inh 40, TIM10 inh 42*, NALP3 yeast inh 22 and TIM10 conf 36*.
`CSCCC(NC(=O)c1ccccc1)C(=O)NCCc1ccccc1` (configuration not stated) gave tim10-1 inh 13, SKKanGAS inh -4, PfHsp90 yeast 2 -17, tim23-1 inh 19, TIM10 inh -4 and NALP3 yeast inh 19.
